Molecules are shown by their SMILES. “And” between values parts separate entries of the source, which are not always exact repeats. Identical values can stand only once. Inconclusive results are not listed. Unmarked numbers belong to inactive results. The source made the active and inactive calls. Calls come from the whole dose curve; as a rule, active = well fitted cell-killing curve with a large enough effect in the repeat runs; inconclusive = weak or mixed curves, or effect the other way; inactive = flat fitted curve, though single readings scatter.
% is set by controls: 0 for no effect and ±100 for the full control effect; potency is the fitted concentration of half-maximal effect.

This assay in a line: qHTS RealTime-Glo MT Cell Viability Assay in HEK293 cells - 16 hour (AID 1224872). For activity change, negative = cytotoxicity: top concentration of the series differs between compounds. Note: nearly all actives have a fitted effect of over 50% in size. The following applies: RealTime-Glo luminescence; series mostly up to 76.8 µM; activity change, negative = cytotoxicity: at the top concentration. The gist of the method: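 Tox21 10K qHTS, HEK293, 600 cells/well, RealTime-Glo reagent co-dispensed with cells; 5 h preincubation, compound by pintool, 37 C, luminescence at 0–40 h.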
For the compound `COP(=S)(OC)Oc1nc(Cl)c(Cl)cc1Cl`, the “activity change, negative = cytotoxicity” value is -16.3%. Still for that read-out and setting: under `[O-][Cl+3]([O-])([O-])O` stands 11.3%; under `CCCCC/C=C\C/C=C\C/C=C\C/C=C\CCCC(=O)NCC(=O)O`, -15.2% [at 35.3 µM]. `c1ccc(Nc2ccc(Nc3ccccc3)cc2)cc1`: the Potency is 19.4 µM (active). `O=Cc1ccccc1`: the “activity change, negative = cytotoxicity” value was 11.5%.

In the case of `CC[C@H](C)[C@H]1O[C@]2(C=C[C@@H]1C)C[C@@H]1C[C@@H](C/C=C(\C)[C@@H](O[C@H]3C[C@H](OC)[C@@H](O[C@H]4C[C@H](OC)[C@@H](NC)[C@H](C)O4)[C@H](C)O3)[C@@H](C)/C=C/C=C3\CO[C@@H]4[C@H](O)C(C)=C[C@@H](C(=O)O1)[C@]34O)O2`, the Potency was 6.92 µM (active).

With `Nc1cc(Cl)ccc1Cl`, the “activity change, negative = cytotoxicity” value is 10.8%.

Regarding `C1=CCC=C1`, the “activity change, negative = cytotoxicity” value is 12.8%.

For `BrCC(Br)(Br)Br`, the Potency was 25.5 µM (active).

Take `CCC(OC(C)=O)C(CC(C)NC)(c1ccccc1)c1ccccc1` (stereo unspecified): the Potency is 49.4 µM (active). On the same count and under the same terms, under `O=C1C2(Cl)C3(Cl)C4(Cl)C(Cl)(Cl)C5(Cl)C3(Cl)C1(Cl)C5(Cl)C24Cl` (stereo unspecified) stands 21.5 µM (active) and 41.8 µM (active); under `O=C1C(Cl)=C(Cl)C(=O)C(Cl)=C1Cl`, 27.4 µM (active). For `CSC(C)(C)/C=N/O`, the “activity change, negative = cytotoxicity” value is 7.59%. The same measure, in the same setting: under `NC(=O)C(Cl)Cl` stands 1.67%; under `CN(C)CCc1c[nH]c2ccccc12`, -5.08%. Same read-out and setting: under `CCCCn1cc[n+](C)c1` (tested in a mixture with another compound) stands 0.777%; under `CCC(C)c1cccc(C(C)CC)c1O` (stereo unspecified), -17%.

As to `Fc1ccc(C(OCCN2CCN(CCCc3ccccc3)CC2)c2ccc(F)cc2)cc1`, the Potency was 8.49 µM (active).

Turning to `CCN(CC)CCN1C(=O)CN=C(c2ccccc2F)c2cc(Cl)ccc21`, the “activity change, negative = cytotoxicity” value is 0.459% [at 35.3 µM]. The same measure, in the same setting: under `Nc1ccccc1-c1ccccc1` stands -14%. As to `O=[N+]([O-])c1cc(C(F)(F)F)c(Cl)c([N+](=O)[O-])c1Nc1ncc(C(F)(F)F)cc1Cl`, the Potency was 2.75 µM (active). Turning to `CCCCn1cc[n+](C)c1.[Cl][Fe-]([Cl])([Cl])[Cl]`, the “activity change, negative = cytotoxicity” value is 0.57%.

As for `S=C=NCCc1ccccc1`, the Potency was 43.7 µM (active).

With `Nc1nc(N)nc(Cl)n1`, the “activity change, negative = cytotoxicity” value was 4.73%. Still for that read-out and setting: under `Brc1cccc(-c2ccccc2)c1` stands -17.1%. The same measure, in the same setting: under `CCCCCON=O` stands 3.27%; under `CC(=O)C(Cl)C(=O)N(C)C` (stereo unspecified), -4.74%; under `COc1ccc2[nH]cc(CCN(C(C)C)C(C)C)c2c1`, -11.3%.

As to `Cc1ccn2nc(S(=O)(=O)Nc3c(F)cccc3F)nc2n1`, the “activity change, negative = cytotoxicity” value is 4.75%.

Regarding `COC(=O)C(C)N(C(=O)c1ccco1)c1c(C)cccc1C` (stereo unspecified), the “activity change, negative = cytotoxicity” value was -2.87%. Same read-out and setting: under `[C-]1=CC=CC1.[Cl][Zr+2][Cl].c1cc[cH-]c1` stands -4.64%. For `O=c1c2ccccc2c(=O)c2c1cc(Cl)c1[nH]c3c([nH]c12)c(Cl)cc1c(=O)c2ccccc2c(=O)c13`, the “activity change, negative = cytotoxicity” value was 18.1%. For the compound `N#CSCc1ccccc1`, the “activity change, negative = cytotoxicity” value was -18.2%.

`ClC1=C(Cl)[C@]2(Cl)[C@H]3[C@H]([C@@H]4C=C[C@H]3C4)[C@@]1(Cl)C2(Cl)Cl`: the Potency is 43.6 µM (active) and 38.9 µM (active). Consider `O=C(N[C@@H]1N=C(c2ccccc2F)c2cccc3c2N(CC3)C1=O)c1cc2ccccc2[nH]1`, for which the “activity change, negative = cytotoxicity” value was -8.53% [at 35.3 µM]. For the compound `CN(C)C(=S)SSC(=S)N(C)C`, the Potency is 384 nM (active) and 692 nM (active).
